PubChem BioAssay
Calls of active or inactive are those of the source.

Legend:
[1] = binders of probe aFSTL3 on microarray, primary screen, stem cell growth factor project, biochemical, small-molecule microarray, fluorescence 635/667 (AID 1064); conditions: higher = more signal;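 also: measures binding of the biotinylated anti-FSTL3 antibody to printed compounds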
[2] = binders from COS7 lysate, DM2A8 probe, primary screen, torsin A project, cell lysate, small-molecule microarray, fluorescence 635/667 (AID 1065); conditions: higher = more signal, COS7 lysate expressing mutant human TOR1A
[3] = binders of probe aFGF2 on microarray, primary screen, stem cell growth factor project, biochemical, small-molecule microarray, fluorescence 635/667 (AID 1067); conditions: higher = more signal;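 also: measures binding of biotinylated aFGF2 protein to printed compounds on slides; z-score merges feature fluorescence and signal-to-noise across triplicate slides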
[4] = binders of probe aFGF10 on microarray, primary screen, stem cell growth factor project, biochemical, small-molecule microarray, fluorescence 635/667 (AID 1071); conditions: higher = more signal;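 also: score merges 667 nm spot intensity and signal to noise from triplicate slides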
[5] = molecular target: Neurogenic locus notch homolog protein 2 (Homo sapiens) (UniProt Q04721); assay: Notch2 binders on small-molecule microarrays, primary screen, biochemical, small-molecule microarray, 635 nm fluorescence, stem cell growth factors (AID 1073); conditions: Notch2 binding, higher = more signal
Chain of Neurogenic locus notch homolog protein 2 (Homo sapiens) (Q04721 whole entry, looked up, canonical isoform): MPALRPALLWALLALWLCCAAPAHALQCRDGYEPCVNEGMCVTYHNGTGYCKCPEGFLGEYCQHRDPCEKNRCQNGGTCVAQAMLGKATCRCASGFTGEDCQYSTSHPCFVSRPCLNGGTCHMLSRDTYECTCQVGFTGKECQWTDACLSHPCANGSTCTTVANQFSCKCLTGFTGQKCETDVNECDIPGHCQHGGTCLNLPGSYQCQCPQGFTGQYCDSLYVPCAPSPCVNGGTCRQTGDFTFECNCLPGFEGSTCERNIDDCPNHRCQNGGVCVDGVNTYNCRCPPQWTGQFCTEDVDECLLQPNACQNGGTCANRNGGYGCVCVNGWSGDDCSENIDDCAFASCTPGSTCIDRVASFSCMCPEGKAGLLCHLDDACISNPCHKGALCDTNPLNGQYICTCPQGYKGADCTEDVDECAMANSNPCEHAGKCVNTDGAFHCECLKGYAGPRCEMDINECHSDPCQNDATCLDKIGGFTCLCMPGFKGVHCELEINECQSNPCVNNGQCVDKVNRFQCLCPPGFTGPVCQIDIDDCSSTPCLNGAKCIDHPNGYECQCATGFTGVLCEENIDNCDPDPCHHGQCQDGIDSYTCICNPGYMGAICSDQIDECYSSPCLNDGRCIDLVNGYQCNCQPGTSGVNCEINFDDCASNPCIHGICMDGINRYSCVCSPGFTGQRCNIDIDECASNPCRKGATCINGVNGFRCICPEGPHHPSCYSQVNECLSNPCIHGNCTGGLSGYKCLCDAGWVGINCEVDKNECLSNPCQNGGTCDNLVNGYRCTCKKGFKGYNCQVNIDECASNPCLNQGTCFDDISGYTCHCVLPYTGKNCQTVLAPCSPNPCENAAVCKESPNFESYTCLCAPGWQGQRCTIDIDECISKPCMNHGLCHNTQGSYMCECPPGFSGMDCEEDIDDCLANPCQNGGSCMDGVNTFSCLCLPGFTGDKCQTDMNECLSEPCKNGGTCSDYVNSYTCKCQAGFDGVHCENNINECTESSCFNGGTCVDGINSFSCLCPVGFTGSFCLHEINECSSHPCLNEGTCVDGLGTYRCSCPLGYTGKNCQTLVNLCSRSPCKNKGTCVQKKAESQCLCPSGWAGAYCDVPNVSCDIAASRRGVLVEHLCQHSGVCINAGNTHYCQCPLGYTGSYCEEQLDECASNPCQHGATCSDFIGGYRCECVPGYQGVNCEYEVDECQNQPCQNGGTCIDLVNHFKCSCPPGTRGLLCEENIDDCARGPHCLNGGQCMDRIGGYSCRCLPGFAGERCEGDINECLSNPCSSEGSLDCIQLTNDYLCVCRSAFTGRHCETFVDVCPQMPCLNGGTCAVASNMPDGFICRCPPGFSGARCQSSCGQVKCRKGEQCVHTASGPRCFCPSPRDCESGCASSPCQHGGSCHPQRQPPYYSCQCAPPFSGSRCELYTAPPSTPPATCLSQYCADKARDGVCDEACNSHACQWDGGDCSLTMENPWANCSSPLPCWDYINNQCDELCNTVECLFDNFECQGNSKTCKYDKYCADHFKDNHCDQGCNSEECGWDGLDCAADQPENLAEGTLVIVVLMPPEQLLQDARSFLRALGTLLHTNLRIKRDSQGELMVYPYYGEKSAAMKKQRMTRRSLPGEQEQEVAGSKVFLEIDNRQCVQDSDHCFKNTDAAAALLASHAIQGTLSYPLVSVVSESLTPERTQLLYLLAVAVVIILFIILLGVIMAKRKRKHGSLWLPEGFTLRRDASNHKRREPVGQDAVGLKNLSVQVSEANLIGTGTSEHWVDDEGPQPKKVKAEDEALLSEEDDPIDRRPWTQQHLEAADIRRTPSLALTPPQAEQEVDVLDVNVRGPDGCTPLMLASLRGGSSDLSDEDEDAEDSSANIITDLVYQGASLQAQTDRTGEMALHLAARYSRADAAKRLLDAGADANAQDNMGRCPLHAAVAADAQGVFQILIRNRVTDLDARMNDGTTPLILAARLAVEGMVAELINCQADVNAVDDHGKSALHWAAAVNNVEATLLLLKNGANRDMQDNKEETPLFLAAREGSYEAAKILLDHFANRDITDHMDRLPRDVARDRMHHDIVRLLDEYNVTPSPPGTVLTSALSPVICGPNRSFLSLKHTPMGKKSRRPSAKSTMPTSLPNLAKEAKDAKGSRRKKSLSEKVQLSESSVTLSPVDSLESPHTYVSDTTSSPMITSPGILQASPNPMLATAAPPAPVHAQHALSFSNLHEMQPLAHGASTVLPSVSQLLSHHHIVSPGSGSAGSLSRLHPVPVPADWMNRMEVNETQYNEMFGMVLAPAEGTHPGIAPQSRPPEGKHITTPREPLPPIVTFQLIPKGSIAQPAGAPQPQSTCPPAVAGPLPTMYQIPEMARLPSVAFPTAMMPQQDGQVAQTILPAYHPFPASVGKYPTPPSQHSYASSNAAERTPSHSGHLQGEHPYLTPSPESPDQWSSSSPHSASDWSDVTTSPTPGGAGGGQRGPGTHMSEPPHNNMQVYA

[6] = molecular target: Pro-neuregulin-1, membrane-bound isoform (Homo sapiens) (UniProt Q02297); assay: NRG1 binders on small-molecule microarrays, primary screen, psychiatric disease protein project, biochemical, small-molecule microarray, fluorescence 635/667 (AID 1075); conditions: NRG1 binding, 635 nm fluorescence, higher = more signal;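 also: score combines 667 nm spot fluorescence with signal to noise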
Chain of Pro-neuregulin-1, membrane-bound isoform (Homo sapiens) (Q02297 whole entry, looked up, the tested form may be a part, canonical isoform): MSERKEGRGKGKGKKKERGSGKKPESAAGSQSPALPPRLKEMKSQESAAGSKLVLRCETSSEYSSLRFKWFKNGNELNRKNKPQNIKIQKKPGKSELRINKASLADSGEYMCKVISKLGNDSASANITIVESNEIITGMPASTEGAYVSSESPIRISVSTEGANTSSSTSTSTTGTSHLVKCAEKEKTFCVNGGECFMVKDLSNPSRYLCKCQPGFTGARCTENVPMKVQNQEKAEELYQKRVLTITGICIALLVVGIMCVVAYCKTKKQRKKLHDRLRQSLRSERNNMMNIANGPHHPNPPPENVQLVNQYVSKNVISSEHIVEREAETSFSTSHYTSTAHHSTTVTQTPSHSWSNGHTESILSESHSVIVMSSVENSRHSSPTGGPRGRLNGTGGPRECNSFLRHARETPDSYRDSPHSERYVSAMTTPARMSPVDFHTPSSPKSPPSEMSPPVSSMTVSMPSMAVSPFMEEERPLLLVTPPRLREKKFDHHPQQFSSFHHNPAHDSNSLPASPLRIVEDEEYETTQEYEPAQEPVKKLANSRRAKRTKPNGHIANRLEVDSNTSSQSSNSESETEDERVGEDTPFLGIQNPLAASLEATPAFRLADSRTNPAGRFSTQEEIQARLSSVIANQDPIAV

[7] = test system: Neuregulin-1 EGF-like domain; assay: binders of neuregulin-1 EGF-like domain, primary screen, biochemical, small-molecule microarray, 635 nm fluorescence (AID 1081); conditions: small-molecule microarray binding, higher = more signal;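 also: binding of the protein to compounds printed on small-molecule microarray slides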
[8] = FRG1 promoter luciferase signal modulators, primary screen, FRG1 inhibition for FSHD, cell-based, C2C12 myotubes, firefly/Renilla luciferase, luminescence (AID 1084); conditions: higher = more signal, called active from +8 up or from −8 down
[9] = binders of probe aFST on microarray, primary screen, stem cell growth factor project, biochemical, small-molecule microarray, fluorescence 635/667 (AID 1086); conditions: higher = more signal;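 also: score merges 667 nm fluorescence with signal-to-noise of each printed compound spot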
[10] = binders of probe aHhip on microarray, primary screen, stem cell growth factor project, biochemical, small-molecule microarray, fluorescence 635/667 (AID 1087); conditions: higher = more signal;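 also: score merges spot fluorescence at 667nm with spot signal to noise ratio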

| SMILES | composite z-score [1] | composite z-score [2] | composite z-score [3] | composite z-score [4] | composite z-score [5] | composite z-score [6] | composite z-score [7] | z-score [8] | composite z-score [9] | composite z-score [10] |
| --- | --- | --- | --- | --- | --- | --- | --- | --- | --- | --- |
| CCOC(=O)C[C@H]1[C@H](OC(=O)c2cc3ccccc3oc2=O)[C@@H](NC(=O)c2ccc3ccccc3n2)c2cc(OCCCO)ccc2N1C(=O)Cc1ccc(OC)cc1 | -0.446 | 0.522 | -0.0107 | 0.302 | 0.958 | 1.03 | 0.946 | 0.547 (inactive) | 0.24 | -0.201 |
| C=CCNC(=O)[C@H]1[C@@H]2C(=O)O[C@@H](c3ccccc3)[C@@H](c3ccccc3)N2[C@@H](c2ccccc2OCCO)[C@]12C(=O)N(C(=O)OCCOC)c1ccc(C#CC3(O)CCCCCC3)cc12 | -0.192 | 0.281 | 0.0376 | 0.434 | 0.776 | 1.04 | 1.2 | -2.54 (inactive) | 0.339 | 0.0176 |
| CC(C)C(O)C1C=CC2C(=O)N(c3ccccc3)C(=O)C2N1Nc1ccccc1 (stereo not given) | -0.393 | 0.466 | 0.0293 | 0.79 | 1.49 | 1.24 | 1.39 | 0.33 (inactive) | 1.53 | 0.158 |
| CCC#CCN(Cc1ccccc1Br)[C@H](/C=C/C1CC1)[C@@H](O)Cc1ccccc1 | 0.689 | 0.131 | -0.17 | -0.548 | -1.46 | -0.285 | -0.33 | -1.96 (inactive) | -0.17 | -0.169 |
| COC(=O)C1(CC(C)C)C=C2C(=C(c3ccccc3)C(=O)C2C)CN1 (stereo not given) | 1.92 | 0.442 | 0.669 | 0.746 | 1.1 | 1.02 | 0.78 | 1.19 (inactive) | 1.15 | 0.935 |
| O=C1O[C@@H](c2ccccc2)[C@@H](c2ccccc2)N2[C@@H](c3ccc(O)cc3)[C@]3(C(=O)Nc4ccc(C#CCCO)cc43)[C@@H](C(=O)N3CCN(c4ncccn4)CC3)[C@H]12 | -1.14 | -0.307 | -0.265 | 0.204 | 0.973 | 0.564 | 1.35 | -1.55 (inactive) | -0.925 | -1.27 |
| CCCC1(C(=O)OC)C=C2C(=C(C)C(=O)C2C)CN1 (stereo not given) | 0.948 | -0.313 | -0.0296 | -0.0572 | -0.326 | -0.74 | 0.188 | 3.02 (inactive) | 0.454 | -0.0645 |
| O=C1O[C@H](c2ccccc2)[C@H](c2ccccc2)N2[C@H]1[C@@H](C(=O)O)[C@]1(C(=O)Nc3ccc(C#CCCO)cc31)[C@H]2c1ccccc1OCCO | -0.324 | 0.627 | -0.0962 | 0.21 | -0.0765 | 0.944 | 1.23 | 0.37 (inactive) | -0.0238 | -0.0994 |
| COCCOC(=O)N1C(=O)[C@@]2(c3cc(C#CC4=CCCCC4)ccc31)[C@H](C(=O)Nc1nc3ccccc3s1)[C@H]1C(=O)O[C@H](c3ccccc3)[C@H](c3ccccc3)N1[C@@H]2c1ccc(O)cc1 | -0.528 | 1.39 | 0.0156 | 0.176 | 0.992 | 1.15 | 1.03 | 0.0402 (inactive) | 1.13 | 0.103 |
| COc1cc(NN2C(C(O)c3ccc(N(C)C)cc3)C=CC3C(=O)N(c4ccccc4)C(=O)C32)cc(OC)c1OC (stereo not given) | 0.817 | 0.0214 | 0.107 | 0.396 | 1.18 | 0.465 | 1.13 | 1.44 (inactive) | 0.588 | -0.0618 |
| O=C1NC(=O)C2C1C=CC(C(O)c1ccco1)N2Nc1ccc(Cl)cc1Cl (stereo not given) | 0.388 | -0.13 | -0.0375 | -0.0728 | 0.42 | 0.825 | 1.24 | 1.62 (inactive) | 0.549 | -0.126 |
| CC(c1ccccc1)C(O)C1C=CC2C(=O)N(C)C(=O)C2N1Nc1ccccc1 (stereo not given) | 0.799 | -0.146 | 0.362 | 0.796 | 1.63 | 1.43 | 1.25 | 0.796 (inactive) | 0.814 | 0.0578 |
| CN1C2C=C(CCCO)C(C3C(=O)N(C(N)=O)C(=O)C32)C1C1CC1 (stereo not given) | -0.263 | 0.416 | -0.0959 | -0.148 | -0.536 | 0.0343 | 0.949 | 0.397 (inactive) | -0.57 | 0.0274 |
| O=C1C[C@]2(c3ccc([N+](=O)[O-])cc3)C(=O)N(C3CC3)c3cc(CO)ccc3[C@H]2N1CC12CC3CC(CC(C3)C1)C2 | -0.224 | -0.622 | -0.0825 | -0.0253 | -0.562 | -0.0609 | -0.5 | -0.0608 (inactive) | 0.0196 | -0.258 |
| CCCCC(=C=CC[C@H](O)c1ccc(OCCO)cc1)CCO | -0.253 | -0.0707 | -0.114 | -0.161 | -0.425 | 1.48 | 0.66 | -0.572 (inactive) | -0.493 | 0.0156 |
| CCOC(=O)C[C@H]1[C@H](OC(=O)c2ccccc2-c2ccccc2)[C@@H](NC(=O)c2ccc3ccccc3c2)c2cc(OCCCO)ccc2N1C(=O)c1ccccc1 | -0.421 | 0.483 | -0.0277 | 1.03 | 0.299 | 0.12 | 0.965 | -0.201 (inactive) | 0.0603 | 0.0373 |
| O=C1C2C=CC(C(O)c3ccco3)N(Nc3ccccc3F)C2C(=O)N1c1ccccc1 (stereo not given) | -0.111 | -0.501 | 0.134 | 0.458 | 1.02 | 1.32 | 0.894 | 0.793 (inactive) | 0.931 | -0.173 |
| COc1cc2c(cc1O)C(c1ccc(CN3CCCC3)cc1)N(Cc1cc3c(cc1Br)OCO3)CC2 (stereo not given) | -0.373 | -0.311 | -0.0351 | 0.183 | 0.963 | 0.729 | 0.784 | 0.0296 (inactive) | 0.296 | -0.201 |
| CCCCNC(=O)c1ccc(C#CC(C)(C)C)c(OC(C)=O)c1 | -0.769 | 0.212 | -0.132 | 0.572 | 1.04 | 0.158 | 0.865 | 4.66 (inactive) | 0.031 | -0.0994 |
| CC(C)NC(=O)[C@@]1(C)c2ccccc2C(=O)N(Cc2ccc(OC(F)(F)F)cc2)[C@H]1c1ccc(CO)cc1 | 1.95 | -1.63 | -0.167 | -0.546 | -1.25 | 0.628 | 0.865 | -3.14 (inactive) | -0.55 | -0.28 |
| C=CCC(OC(C)=O)[C@@H]1[C@@H](N(Cc2cccc3ccccc23)C(=O)Cc2ccc(OC)cc2)c2cc(OCCCO)ccc2N1C(=O)c1ccc(-c2ccccc2)cc1 (stereo not given in full) | 0.112 | 0.0969 | -0.112 | -0.153 | -0.0051 | 0.497 | -0.359 | -1.39 (inactive) | 0.428 | -0.201 |
| O=C(c1ccccc1)N1C(=O)[C@]2(Cc3ccccc31)N=C(c1ccc(OCCCO)cc1)O[C@@H]2c1ccccc1 | -0.203 | -0.0033 | -0.061 | 0.821 | 0.562 | 1.61 | 1.3 | -1.76 (inactive) | 0.313 | 0.252 |
| CCOC(=O)C[C@H]1[C@H](OC(=O)c2ccc(C(=O)c3ccccc3)cc2)[C@@H](NC(=O)C2CCCCC2)c2cc(OCCCO)ccc2N1C(=O)c1ccc2ccccc2n1 | -0.244 | 0.213 | -0.0885 | 0.735 | 1.03 | 0.532 | 0.722 | 0.0852 (inactive) | 0.842 | 0.382 |
